# Experimental data from PubChem BioAssay.
# A number with no mark means an inactive call. For some of these results: Results with a measured potency or affinity are listed apart. Active and inactive are the calls of the source. Unless noted, no rule for the calls is given here.
# Experiments:
# [1] = antimalarial activity against Dd2 strain (AID 2302;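 active = growth inhibition above 50% at the single 2 µM test dose, taken to imply half-maximal potency below 2 µM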;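 also: 0% = DMSO untreated growth and 100% = chloroquine plus artemisinin killed control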); details: P. falciparum Dd2 in RBCs, LDH growth readout, 72 h; at 2 µM; hits give high values
# [2] = human hepatoma cell viability loss – ATP luminescence, cytotoxicity control for P. falciparum antimalarial project, primary screen (AID 2303;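 active = inhibition above 50%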;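 also: 0% = DMSO wells and 100% = digitonin-killed cells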); details: HepG2 viability, 24-48 h, at 10 µM, hits give high values
# [3] = target: L-lactate dehydrogenase (Plasmodium falciparum (isolate CDC / Honduras)) (UniProt Q27743); experiment: PfLDH activity inhibition – cell lysate, 3D7 strain, counter-screen for P. falciparum growth inhibition project (AID 2304);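 also: 0% = vehicle and 100% = reference inhibitor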; details: P. falciparum 3D7 crude extract, LDH APAD/NBT absorbance; at 2 µM; hits give high values
# [4] = inhibition of 3D7 malaria parasite growth – strain 3D7 (AID 2306);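 also: 0% = DMSO wells and 100% = chloroquine plus artemisinin control wells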; details: P. falciparum 3D7 erythrocytic growth, LDH absorbance, 72 h; at 2 µM; hits give high values
# [5] = target: Calcium-dependent protein kinase 1 (Plasmodium falciparum (isolate 3D7)) (UniProt P62344); experiment: PfCDPK1 kinase inhibitors, biochemical, TCAMS library (AID 1159585; cut-off not given, nearly all actives have IC50 up to about 0.98 µM;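 also: inhibitors leave more ATP so luminescence rises with inhibition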); details: recombinant PfCDPK1, Kinase-Glo ATP depletion luminescence
# [6] = target: Plasmodium falciparum protein kinase 6 (PK6, PF3D7_1337100) (UniProt Q8IDW1); experiment: PfPK6 kinase inhibitors, biochemical, TCAMS library (AID 1159586); details: recombinant PfPK6, Kinase-Glo ATP depletion luminescence
# [7] = target: Protein kinase 7 (PK7), Plasmodium falciparum 3D7 (PF3D7_0213400) (UniProt Q7YTF7); experiment: inhibition of Plasmodium PK7 catalytic activity – biochemical, TCAMS antimalarial set, Kinase-Glo luminescence (AID 1159587); details: recombinant PfPK7, Kinase-Glo ATP depletion luminescence
# [8] = target: Calcium-dependent protein kinase 4 (Plasmodium falciparum (isolate 3D7)) (UniProt Q8IBS5); experiment: PfCDPK4 kinase inhibitors, biochemical, TCAMS library (AID 1159588; cut-off not given, nearly all actives have IC50 up to about 0.91 µM); details: recombinant PfCDPK4, Kinase-Glo ATP depletion luminescence
# Sequence of Calcium-dependent protein kinase 4 (Plasmodium falciparum (isolate 3D7)) (Q8IBS5 whole entry, looked up): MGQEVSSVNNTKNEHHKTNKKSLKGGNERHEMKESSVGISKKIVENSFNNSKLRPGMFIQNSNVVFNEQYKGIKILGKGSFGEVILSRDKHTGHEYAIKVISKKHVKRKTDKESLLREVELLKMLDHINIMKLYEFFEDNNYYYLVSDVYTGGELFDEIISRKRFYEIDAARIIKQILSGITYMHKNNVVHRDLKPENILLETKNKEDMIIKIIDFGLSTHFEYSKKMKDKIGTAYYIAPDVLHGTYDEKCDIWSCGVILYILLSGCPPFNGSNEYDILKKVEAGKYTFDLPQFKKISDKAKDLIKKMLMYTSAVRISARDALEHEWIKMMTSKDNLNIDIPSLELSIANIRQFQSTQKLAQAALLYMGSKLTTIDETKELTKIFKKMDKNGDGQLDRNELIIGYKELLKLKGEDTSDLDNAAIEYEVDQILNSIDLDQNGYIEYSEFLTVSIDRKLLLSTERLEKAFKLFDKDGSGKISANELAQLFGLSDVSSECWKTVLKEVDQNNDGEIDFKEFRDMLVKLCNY
# Sequence of Protein kinase 7 (PK7), Plasmodium falciparum 3D7 (PF3D7_0213400) (Q7YTF7 1-343): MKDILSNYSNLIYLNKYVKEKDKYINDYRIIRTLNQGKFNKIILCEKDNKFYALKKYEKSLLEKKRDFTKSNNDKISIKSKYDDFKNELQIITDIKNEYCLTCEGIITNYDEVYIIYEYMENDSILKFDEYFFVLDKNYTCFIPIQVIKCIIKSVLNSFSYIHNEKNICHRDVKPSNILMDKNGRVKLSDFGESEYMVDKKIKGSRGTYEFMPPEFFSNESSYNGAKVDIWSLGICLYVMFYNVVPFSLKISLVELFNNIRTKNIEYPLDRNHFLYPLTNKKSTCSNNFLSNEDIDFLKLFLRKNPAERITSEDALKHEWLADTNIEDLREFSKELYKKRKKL
# Sequence of Plasmodium falciparum protein kinase 6 (PK6, PF3D7_1337100) (Q8IDW1 1-305): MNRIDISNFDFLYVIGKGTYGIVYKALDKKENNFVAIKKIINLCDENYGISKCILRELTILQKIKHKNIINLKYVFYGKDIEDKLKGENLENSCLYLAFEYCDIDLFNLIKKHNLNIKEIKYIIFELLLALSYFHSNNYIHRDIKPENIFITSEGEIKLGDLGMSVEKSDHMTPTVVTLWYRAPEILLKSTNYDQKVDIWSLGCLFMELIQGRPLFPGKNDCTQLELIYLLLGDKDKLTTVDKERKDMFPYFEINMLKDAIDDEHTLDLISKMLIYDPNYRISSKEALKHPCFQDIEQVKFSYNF
# Sequence of Calcium-dependent protein kinase 1 (Plasmodium falciparum (isolate 3D7)) (P62344 whole entry, looked up): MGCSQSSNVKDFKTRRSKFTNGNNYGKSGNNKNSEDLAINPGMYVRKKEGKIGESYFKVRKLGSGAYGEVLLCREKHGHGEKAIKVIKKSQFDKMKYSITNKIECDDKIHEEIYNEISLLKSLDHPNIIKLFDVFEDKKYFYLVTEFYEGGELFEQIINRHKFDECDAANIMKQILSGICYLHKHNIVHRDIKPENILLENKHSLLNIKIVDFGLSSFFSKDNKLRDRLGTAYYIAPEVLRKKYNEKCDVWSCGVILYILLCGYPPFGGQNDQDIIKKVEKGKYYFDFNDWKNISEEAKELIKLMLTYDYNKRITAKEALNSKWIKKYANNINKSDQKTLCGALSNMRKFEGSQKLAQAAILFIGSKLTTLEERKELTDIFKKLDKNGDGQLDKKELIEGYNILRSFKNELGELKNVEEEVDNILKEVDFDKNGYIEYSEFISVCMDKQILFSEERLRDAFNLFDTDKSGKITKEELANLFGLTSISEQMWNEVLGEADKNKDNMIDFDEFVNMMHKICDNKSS
# Sequence of L-lactate dehydrogenase (Plasmodium falciparum (isolate CDC / Honduras)) (Q27743 whole entry, looked up): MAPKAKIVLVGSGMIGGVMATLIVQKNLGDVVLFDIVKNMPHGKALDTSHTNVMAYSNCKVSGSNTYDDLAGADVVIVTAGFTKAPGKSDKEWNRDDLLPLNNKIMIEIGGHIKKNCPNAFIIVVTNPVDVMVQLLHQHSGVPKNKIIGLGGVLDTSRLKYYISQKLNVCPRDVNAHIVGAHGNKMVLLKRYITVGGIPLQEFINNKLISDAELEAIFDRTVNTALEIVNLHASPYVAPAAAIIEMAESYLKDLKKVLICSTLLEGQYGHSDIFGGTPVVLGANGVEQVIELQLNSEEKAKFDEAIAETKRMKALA
SMILES,growth inhibition [1],inhibition [2],inhibition [3] [%],growth inhibition [4],outcome [5],outcome [6],outcome [7],outcome [8]
CN1CCN(c2ccc(-c3cccc(NC(=O)c4ccc5ccccc5c4)c3)nn2)CC1,26%,17%,-2,94% (active),inactive,inactive,inactive,inactive
O=C(NCc1cccc(C(F)(F)F)c1)C(c1cc2ccccc2o1)N1CCN(C(c2ccccc2)c2ccccc2)CC1 (stereo not given),80% (active),-4%,0,91% (active),inactive,inactive,inactive,inactive
CC1CCc2sc(-c3nnc(SC(C)C(=O)NC4CC4)o3)cc2C1 (stereo not given),69% (active),5%,-4,83% (active),inactive,inactive,inactive,inactive
COc1ccc(CNCc2ccccc2)cc1-c1ccc(S(=O)(=O)NCCN2CCCC2)s1,62% (active),32%,0,101% (active),inactive,inactive,inactive,inactive
COc1cccc(Cc2c(C)nc3nc(N)nc(N)c3c2C)c1,1%,65% (active),-2,95% (active),inactive,inactive,inactive,inactive
CC1(C)N=C(N)NC(NOCCCCCCONC2=NC(C)(C)N=C(N)N2)=N1,98% (active),34%,-4,95% (active),inactive,inactive,inactive,inactive
O=C(/C=C/c1ccc([N+](=O)[O-])cc1)N1CCC(NS(=O)(=O)c2cccc(C(F)(F)F)c2)CC1,8%,-2%,-1,94% (active),inactive,inactive,inactive,inactive
COc1ccc(Br)cc1C1Nc2ccc3ccccc3c2C2=C1C(=O)CC(c1ccccc1)C2 (stereo not given),96% (active),25%,4,101% (active),inactive,inactive,inactive,inactive
COc1ccc(NC(=O)c2ccc(C=Cc3ccc(C(F)(F)F)cc3)cc2)cc1N1CCN(C)CC1,47%,46%,-6,99% (active),inactive,inactive,inactive,inactive
O=C(Nc1ccc(-c2ccc(CN3CCNCC3)cc2)cc1)c1cccc(Cl)c1,16%,58% (active),2,91% (active),inactive,inactive,inactive,inactive
Nc1c(Cl)cc(C(O)CNCCCCCOCCc2ccccc2)cc1C(F)(F)F (stereo not given),96% (active),3%,5,99% (active),inactive,inactive,inactive,inactive
Cc1cc(-c2cccc(CNCc3ccccc3)c2)ccc1S(=O)(=O)NCCN1CCCC1,58% (active),40%,1,98% (active),inactive,inactive,inactive,inactive
COc1cc(Nc2ccnc3ccc(C(F)(F)F)cc23)cc(OC)c1OC,100% (active),15%,1,101% (active),inactive,inactive,inactive,inactive
Cc1[nH]c(C)c(-c2ccc(-c3cc(C(F)(F)F)cc(C(F)(F)F)c3)nc2)c(=O)c1Br,96% (active),18%,0,98% (active),inactive,inactive,inactive,inactive
Cc1cc(C(=O)Nc2ccc3c(c2)CCN3C2CCN(Cc3cccc(F)c3F)C2)no1 (stereo not given),94% (active),0%,-4,95% (active),inactive,inactive,inactive,inactive
CC1CN(Cc2ccccc2)CCN1c1ccc(NC(=O)c2cccs2)cc1 (stereo not given),96% (active),0%,-2,96% (active),inactive,inactive,inactive,inactive
Clc1ccc(-c2ccc(C=NNc3nc(Nc4ccccc4)nc(Nc4ccccc4)n3)o2)cc1Cl,75% (active),1%,-1,97% (active),inactive,inactive,inactive,inactive
CC[C@H](C)CNC(=O)c1cncc(-c2ccc(CNCCOc3ccccc3)cc2)c1,0%,7%,3,90% (active),inactive,inactive,inactive,inactive
CN(C)c1cccc2c(S(=O)(=O)Nc3cccc(CCN4CCC(N5CCCCC5)CC4)c3)cccc12,54% (active),41%,-2,98% (active),inactive,inactive,inactive,inactive
O=C(Nc1cccc(-c2nn3ccccc3c2-c2ccnc(Nc3ccccc3)n2)c1)c1cc(F)ccc1F,75% (active),8%,0,98% (active),inactive,inactive,inactive,inactive
